Experimental findings from PubChem BioAssay AID2639 (National Center for Advancing Translational Sciences (NCATS), 2010) are described below.

Each structure is given as a SMILES string. Active and inactive are the calls of the source. Calls follow the shape of the full dose curve.

A short description of the assay: Platelet Aggregation Secondary Assay for Inhibitors of Platelet Integrin alphallb-beta3. The note with it: platelet-rich plasma, ADP-induced aggregation, absorbance 563 nm. An excerpt:
NIH Molecular Libraries Probe Production Network [MLPCN] NIH Chemical Genomics Center [NCGC] MLPCN Grant: 1 R03 MH083257-01 Assay Provider: Barry Coller, Rockefeller University NCGC Assay Overview: The alphaIIbbeta3 receptor plays a vital role in hemostasis and thrombosis, where receptor deficiency causes the hemorrhagic disorder, Glanzmann thrombasthenia, and uncontrolled receptor activation causes thrombosis and blood vessel occlusion. Small molecule inhibitors of alphaIIbbeta3, tirofiban and eptifibatide, have undesirable side effects thought to arise from conformational changes in alphaIIbbeta3. These changes transiently activate the receptor to cause spontaneous platelet aggregation and thrombus formation. […] This secondary assay measures platelet aggregation (Blue et al., 2008). Platelets are induced to aggregate and aggregation is tracked by the change in absorbance over time. Inhibitors of alphaIIbbeta3 block platelet aggregation and decrease the rate of change in absorbance.
NCGC Assay Protocol Summary: Untreated 96-well polystyrene plates (Nunc, Rochester, NY) were blocked for at least 1 hour with HBMT (138 mM NaCl, 12 mM NaHCO3, 10 mM HEPES, 2.7 mM KCl, 0.4 mM NaH2PO4, 0.1% glucose, 0.35% BSA, pH 7.4). Compounds (33 uL in HBMT) and citrated platelet-rich plasma (67 uL) were added to the wells. After plates equilibrated at 37 C in the plate reader (SpectraMax; Molecular Devices, Sunnyvale, CA) for 10 minutes, aggregation was initiated by adding ADP (5 uM final concentration; Chrono-Log Corp, Havertown, PA). Absorbance (Abs) was measured at 563 nm every 10 seconds with 3 seconds of shaking between determinations for 8 minutes. Reference Blue R, Murcia M, Karan C, Jirouskova M, and Coller BS. Application of high-throughput screening to identify a novel alphaIIb-specific small- molecule inhibitor of alphaIIbbeta3-mediated platelet interaction with fibrinogen. Blood. 2008, 111(3):1248-56
For the molecule `CCc1nn2c(=O)cc(-c3ccncc3)nc2s1`, the result was inactive.

Consider `O=C(O)c1ccc(-c2cccc(-c3nn4c(=O)cc(N5CCNCC5)nc4s3)c2)cc1`, for which the Potency is 11.4 µM (active).

Regarding `C[C@H](N)C(=O)Nc1cccc(-c2nn3c(=O)cc(N4CCNCC4)nc3s2)c1`, the Potency is 0.916 µM (active).

As for `Nc1ccc(-c2cccc(-c3nn4c(=O)cc(N5CCNCC5)nc4s3)c2)cc1`, the Potency is 1.9 µM (active).

Consider `O=C(Nc1cccc(-c2nn3c(=O)cc(N4CCNCC4)nc3s2)c1)C1CCNCC1`, for which the Potency was 8.6 µM (active).

Regarding `COCc1nn2c(=O)cc(N3CCNCC3)nc2s1`, the call was inactive.

`O=C(O)c1cccc(-c2cccc(-c3nn4c(=O)cc(N5CCNCC5)nc4s3)c2)c1`: the outcome was inactive.

As for `CCc1nn2c(=O)cc(N3C(C)CNCC3C)nc2s1` (stereo unspecified), the molecule was classed as inactive.

`Cc1noc(C)c1-c1cccc(-c2nn3c(=O)cc(N4CCNCC4)nc3s2)c1`: the molecule was classed as inactive.

On to `CCc1nn2c(=O)cc(NC3CNC3)nc2s1`, for which the call was inactive.

For `O=C(Nc1cccc(-c2nn3c(=O)cc(N4CCNCC4)nc3s2)c1)c1ccncc1`, the Potency is 1.5 µM (active).

As to `O=C(O)CNc1cccc(-c2nn3c(=O)cc(N4CCNCC4)nc3s2)c1`, the Potency is 12.7 µM (active).

As for `NC(=O)c1ccc(-c2cccc(-c3nn4c(=O)cc(N5CCNCC5)nc4s3)c2)cc1`, the Potency was 1.6 µM (active).

Turning to `NCCC(=O)Nc1cccc(-c2nn3c(=O)cc(N4CCNCC4)nc3s2)c1`, the Potency was 1.6 µM (active).

`O=C(Nc1cccc(-c2nn3c(=O)cc(N4CCNCC4)nc3s2)c1)c1ccon1`: the outcome was inactive.

For `CC(C)(C)c1nn2c(=O)cc(N3CCNCC3)nc2s1`, the result was inactive.

`NCC(=O)Nc1cccc(-c2nn3c(=O)cc(N4CCNCC4)nc3s2)c1`: the Potency is 0.163 µM (active).

With `O=C(O)c1cc(-c2cccc(-c3nn4c(=O)cc(N5CCNCC5)nc4s3)c2)cs1`, the result was inactive.

With `CNCC(=O)Nc1cccc(-c2nn3c(=O)cc(N4CCNCC4)nc3s2)c1`, the call was inactive.

Turning to `O=c1cc(N2CCNCC2)nc2sc(-c3cccc(-c4ccnc(F)c4)c3)nn12`, the Potency is 8.4 µM (active).

For `O=c1cc(N2CCNCC2)nc2sc(-c3ccncc3)nn12`, the Potency was 3.1 µM (active).

As to `Nc1ncc(-c2cccc(-c3nn4c(=O)cc(N5CCNCC5)nc4s3)c2)cn1`, the Potency was 10.1 µM (active).

In the case of `O=C(O)c1ccc(-c2nn3c(=O)cc(N4CCNCC4)nc3s2)cc1`, the Potency was 5.4 µM (active).

As to `C[C@@H](N)C(=O)Nc1cccc(-c2nn3c(=O)cc(N4CCNCC4)nc3s2)c1`, the Potency was 5.9 µM (active).

Take `O=c1cc(N2CCNCC2)nc2sc(Cc3ccccc3)nn12`: the Potency was 13.9 µM (active).

`O=c1cc(N2CCNCC2)nc2sc(-c3cccc(-c4ccncc4)c3)nn12`: the Potency is 8 µM (active).
